Bioassay records: PubChem, several laboratories
Compounds with a hit are over-represented: about 3.1% of the library has one in this group of screens.
SSB-PriA inh: inhibitors of Klebsiella pneumoniae PriA binding to SSB C-terminal tail | AID 1272365 | AlphaScreen SSBct-PriA binding, biotinylated peptide | 430,000 compounds, 0.6% hits | inhibition, % at 33 µM; in the data active means inhibition mostly above about 37%, no sharp cut-off; inactive means mostly below about 20%;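 further: plate controls were negative control peptide for no effect and reference peptide for full effect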
Anthrax LF inh2: blocks Bacillus anthracis lethal factor protease. 360,000 compounds, 0.12% hits. multiplex microsphere protease cleavage assay, LF. P15917. inhibition, % at 10 µM; further: plate controls were buffer without enzyme for full effect and enzyme alone for no effect
Bead autofluor: flagged as autofluorescent in microsphere protease counterscreen | compound autofluorescence counterscreen, microsphere flow cytometry; hits give high values | fluorescence intensity (test concentration not listed) | 360,000 compounds, 3.1% hits; in the data active means fluorescence intensity above about 16000; inconclusive means no clear call, values can overlap the other calls
BoNT-A LC inh2: BoNT A light chain protease inhibition. multiplex microsphere protease substrate cleavage, flow cytometry. inhibition, % at 10 µM. 360,000 compounds, 0.17% hits. AID 588499; further: plate controls were buffer without enzyme for full effect and enzyme alone for no effect
BoNT-F LC inh: inhibitors of Botulinum neurotoxin F light chain protease | Multiplex microsphere protease cleavage assay, flow cytometry | inhibition, % at 10 µM | 360,000 compounds, 0.22% hits; in the data active means inhibition above about 35%, passing the limit was not always enough; inconclusive means no clear call, values can overlap the other calls; further: plate controls were buffer without enzyme for full effect and enzyme alone for no effect
Starred values were filed as active, the others as inactive; ? = inconclusive; nt = no result shown. Unless noted, no stated cut-off is given here; in the data, active means inhibition above about 30%; inconclusive means no clear call, values can overlap the other calls; inactive means below that.

SMILES	SSB-PriA inh	Anthrax LF inh2	Bead autofluor	BoNT-A LC inh2	BoNT-F LC inh
O=C1c2cccc3cccc(c23)C(=O)N1CC1CCN(CC(O)COc2ccc3ccccc3c2)CC1 (stereo not given)	45*	-4	5032	1	-2
CCNC(=S)NNC(=O)c1ccc(OC(F)F)cc1	-15	-2	23106*	0	2
Cc1ccc(NC(=O)C2CCN(S(=O)(=O)c3ccc(F)cc3)CC2)cc1	-11	-1	23704*	-1	-4
O=C(Nc1ccc(F)cc1)N1CCc2ncncc2C1	-34	nt	nt	nt	nt
CC(C)(C)c1ccc2c(c1)N(Cc1nc(-c3ccc(Br)cc3)no1)C(=O)CO2	-16	nt	nt	nt	nt
COc1cccc(C(=O)N2CCCC(c3nc(-c4cccs4)no3)C2)c1 (stereo not given)	-19	-2	10849	0	1
COC(=O)c1[nH]c2cccc(OC)c2c1NC(=O)CN1CCOCC1	-14	2	2909	-1	-4
CCCn1nc([N+](=O)[O-])c(C(C#N)c2nc3ccccc3s2)c(Cl)c1=O (stereo not given)	55*	0	7746	0	-7
O=C1/C(=C/c2cccc(F)c2)Oc2c1ccc1c2CN(Cc2ccccn2)CO1	97*	nt	nt	nt	nt
O=C(NCC1(Sc2ccccc2)CCOCC1)C1COc2ccccc2O1 (stereo not given)	-7	nt	nt	nt	nt
COc1cc(S(=O)(=O)N2CCN(CCO)CC2)c(OC)cc1Br	-10	nt	nt	nt	nt
CCC(C(=O)N1CCN(c2ncccn2)CC1)c1ccccc1 (stereo not given)	1	2	3842	1	6
Cc1ccccc1NC(=O)c1ccccc1O	-15	-1	22757*	0	0
COC1(CNC(=O)C2(c3cccs3)CCCC2)CCSC1 (stereo not given)	13	nt	nt	nt	nt
Cc1ccc(S(=O)(=O)NCCC(=O)NCc2ccccc2)cc1	-2	-7	21858*	4	4
O=C(/C=C/c1ccco1)c1c(-c2ccccc2)c2cc(Cl)ccc2[nH]c1=O	7	nt	nt	nt	nt
COc1ccc(-c2ccc(SCC(=O)N3CCCC3)nn2)cc1OC	-17	0	19444*	3	6
CCOC(=O)N1CCN(c2c(NCCc3ccc(OCC)c(OCC)c3)c(=O)c2=O)CC1	-4	0	24406*	-4	-5
O=C(CCc1csc(NC(=O)Nc2ccccc2)n1)Nc1ccc(F)cc1	-16	nt	nt	nt	nt
CCc1noc(C)c1C(=O)NCCc1ccc(OC)c(OC)c1	-15	-2	24111*	?	1
O=C(CSc1ccc(NC(=O)c2cccc(F)c2)nn1)NCC1CCCO1 (stereo not given)	4	nt	nt	nt	nt
Cc1ccc(C=c2sc3nc(-c4ccco4)nn3c2=O)o1	0	nt	nt	nt	nt
O=C1CCCc2nc(N3CCN(c4ccccc4)CC3)ncc21	2	3	3399	0	17
COc1ccc(S(=O)(=O)NCc2ccncc2)cc1OC	-5	0	23943*	-2	-2
Cc1ccc(CNC(=O)CN2C(=O)C3(OCCCO3)c3ccccc32)cc1	-12	-21	11499	38*	40*
SMILES	SSB-PriA inh	Anthrax LF inh2	Bead autofluor	BoNT-A LC inh2	BoNT-F LC inh
O=S(=O)(Cc1ccco1)C1CCN(S(=O)(=O)CCCOc2ccccc2)CC1	87*	nt	nt	nt	nt
CCNc1nc(NCC)nc(OCC(=O)O)n1	1	-3	4684	0	-2
O=C(Oc1ccccc1C(=O)N1CCOCC1)c1ccc(F)cc1	1	-8	3521	-9	?
CC1CC(C)CN(S(=O)(=O)c2cccc(C(=O)Nc3nc(-c4cc5ccccc5o4)cs3)c2)C1 (stereo not given)	1	nt	nt	nt	nt
O=C(COc1ccc(Cl)cc1Cl)N1CCN(CCN2C(=O)c3cccc4cccc(c34)C2=O)CC1	-9	nt	nt	nt	nt
Nc1nc(Cn2nnc(-c3ccccc3Cl)n2)nc(N2CCOCC2)n1	-9	-4	23188*	?	-4
Cc1nn2c(nc1=O)NNC2(C)C(C)(C)C (stereo not given)	-7	-11	5852	-1	-6
O=C1NC2(CCCCC2)N=C1c1ccc(F)cc1	3	-1	22118*	-4	-6
O=[N+]([O-])c1nn(-c2cccc(Cl)c2)n(O)c1=NC1CCCCC1	90*	nt	nt	nt	nt
COC(=O)C(Cc1cnc[nH]1)NC(=O)C1CCC(=O)N1 (stereo not given)	-27	-3	22414*	?	3
O=C(NCc1cccs1)C1CCN(c2nc3ccccc3o2)CC1	2	7	8060	1	12
CCC1(CC)C(=O)NC(=O)NC1=NCCc1c[nH]c2ccccc12	-13	0	21453*	-2	-1
CC(C)(C)NC(=O)C12CCC(C)(c3nc4ccccc4nc31)C2(C)C (stereo not given)	-12	-1	22617*	3	3
CON=Cc1ccc(Sc2ccccc2N)c([N+](=O)[O-])c1	52*	nt	nt	nt	nt
O=C(Cn1ccc2ccccc21)Nc1cc(N2CCN(Cc3ccccc3)CC2)ncn1	44*	nt	nt	nt	nt
NC1=Nc2ccccc2Oc2ccccc21	-14	-8	16347*	?	-1
O=C(/C=C/c1ccc(Cl)cc1)NCc1cccs1	-19	0	1934	0	4
CC1CCC(NC(=O)c2cn[nH]n2)CC1 (stereo not given)	-8	nt	nt	nt	nt
O=C(O)Cc1ccc(O)c2ncccc12	87*	nt	nt	nt	nt
COc1ccc(CNC2CCCCC2C)c(OC)c1 (stereo not given)	-7	-1	22181*	3	2
Cc1cnn(CCC(=O)NNC(=S)Nc2cccc(Cl)c2)c1	-6	0	21961*	3	6
O=C(c1ccccc1-c1nc(-c2ccc(F)cc2)no1)N1CCCC1	-9	-2	2641	0	-8
O=C(O)Cn1nnc2ccccc21	-12	2	4490	0	1
Cc1oc2c(cc(NS(=O)(=O)c3ccc4c5c(cccc35)C(=O)N4)c3ccccc32)c1C(=O)OC(C)C	6	1	19667*	2	1
Cc1ccc(C(=O)NCCn2cc(SCC(=O)N3CCOCC3)c3ccccc32)cc1	-4	-2	6258	0	-4
SMILES	SSB-PriA inh	Anthrax LF inh2	Bead autofluor	BoNT-A LC inh2	BoNT-F LC inh
O=S(=O)(c1ccc(-c2cn3ccccc3n2)cc1)N1CCOCC1	-22	1	22528*	-9	-10
Cc1ccccc1Cn1cccc(C(=O)Nc2cccnc2)c1=O	-7	nt	nt	nt	nt
O=S(=O)(c1ccc2ccccc2c1)N1CCC(Oc2ccccn2)CC1	-11	nt	nt	nt	nt
Cc1ccc(C(=O)N/C(=C\c2cccs2)C(=O)NCCc2c[nH]c3ccccc23)cc1C	25	-3	16774*	-2	-6
CCOC(=O)c1ccc(NC(=O)CSCc2ccco2)cc1	-2	0	16501*	?	-3
COc1ccc2c(c1)c1ncn(CCN3CCNCC3)c(=O)c1n2C	-1	-2	22441*	2	2
CN(C)S(=O)(=O)c1cccc(NC(=O)CSc2cccc3cccnc23)c1	65*	-6	5487	1	-5
CS(=O)(=O)Nc1ccc(C2=NN(C(=O)c3ccco3)C(c3ccccc3F)C2)cc1 (stereo not given)	7	-1	2468	-1	0
